Test results: PubChem BioAssay (EPA / NIEHS)
Several values for one entry are separate records, joined by “and”; a condition that tells them apart may be missing. Equal entries are not always repeated. Results filed as inconclusive are left out. Some structures have more than one record in an assay (separate samples or runs), and their calls can disagree. Activity calls are given as the source filed them. How the source made its calls: active means hit-call score of the fitted dose curve at least 0.9, where 1 is the maximum; inconclusive means response in the unintended direction; inactive means score below 0.9.

Experiment: TOX21_p53_BLA_p2_viability: Viability Assessment in the Tox21 HCT-116 p53 Agonism Beta-lactamase Assay, Phase 2 (AID 2283591);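 further: compound exposure lasted 16 h at 37 °C; actives lower the ATP signal meaning cytotoxicity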
Excerpt: TOX21_p53_BLA_p2 is a cell-based, single-readout assay that uses HCT116, a human intestinal cell line, […] in a 1536-well plate.TOX21_p53_BLA_p2_viability is an assay readout measuring cellular ATP content and detected with CellTiter-Glo Luciferase-coupled ATP quantitation.TOX21_p53_BLA_p2_viability used a type of viability reporter where loss-of-signal activity can be used to understand changes in the cell viability. Furthermore, this assay endpoint can be referred to as a secondary readout, because this assay has produced multiple assay endpoints where this one serves a viability function. To generalize the intended target to other relatable targets, this assay endpoint is annotated to the cell cycle intended target family, where the subfamily is cytotoxicity.
Thawing Method: Place 14 mL of pre-warmed thaw medium into a 15 mL of conical tub. Remove the vial of cells to be thawed from liquid nitrogen and thaw rapidly by placing at 37C in a water bath with gentle agitation for 1-2 minutes. Decontaminate the vial by wiping with 70% ethanol before opening in a biological safety cabinet. Transfer the vial contents drop-wise into 14 mL of thaw medium in a sterile 15-mL conical tub. Centrifuge cells at 900 rpm for 4 minutes and resuspend in thaw medium. Transfer contents to the T75 tissue culture flask containing Thaw Medium and place flask in a humidified 37C/5% CO2 incubator. Switch to growth medium at first passage.Propagation Method: Aspirate medium, rinse once in DPBS, add 0.25% Trypsin/EDTA and swirl to coat the cell evenly. Add an equal volume of Growth Medium to inactivate Trypsin after 2-3 minutes incubation at 37C. Centrifuge cells at 900 rpm for 4 minutes and resuspend in growth medium. Cell should be passage or fed at least twice a week.Assay Protocol: Harvest cells from culture in growth medium and resuspend in assay medium. 2.2 Dispense 4000 cells/5 uL/well into 1536-well black/clear bottom plates using a Multidrop dispenser. After the cells were incubated at 37C for 5 hours, 23 nL of compounds dissolved in DMSO were transferred to the assay plate by a PinTool resulting in a 217-fold dilution. Incubate the plates for 16 hours at 37C, 5% CO2. Add 1 uL of 6X LiveBLAzer FRET B/G (CCF4-AM) Substrate Mixture to each well using a BioRAPTR dispenser and incubate the plates at room temperature for 2 hours. Measure fluorescence intensity at 460 and 530 nm emission and 405 nm excitation by an Envision detector. Data is expressed as the ratio of 460nm/530nm emissions. Add 4 uL of Cell-titer Glo to each well using BioRAPTR and incubate the plates at room temperature for […]. For cell viability readout that measures cytotoxicity, 4 ul/well of CellTiter-Glo reagent was added into the assay plates using a Flying Reagent Dispenser. After 30 min incubation at room temperature, the luminescence intensity in the plates was measured using a ViewLux plate reader.

SMILES | outcome | AC50
CCCCCCCCCl | inactive | 
Clc1ccc(C2(Cn3cncn3)CC(Br)CO2)c(Cl)c1 (stereo unspecified) | inactive | 
CC(C)C1CCC(Cc2ccc(Cl)cc2)C1(O)Cn1cncn1 (stereo unspecified) |  | 53.1 µM (active)
C[C@H]1O[C@@H](O[C@H]2[C@@H](O)C[C@H](O[C@H]3[C@@H](O)C[C@H](O[C@H]4CC[C@@]5(C)[C@H](CC[C@@H]6[C@@H]5CC[C@]5(C)[C@@H](C7=CC(=O)OC7)CC[C@]65O)C4)O[C@@H]3C)O[C@@H]2C)C[C@H](O)[C@@H]1O |  | 35.6 nM (active) and 51.1 nM (active)
Cc1ccccc1C(=O)Nc1cccc(OC(C)C)c1 | inactive | 
Clc1nc(Cl)nc(Cl)n1 | inactive | 
ClCc1ccccn1 | inactive | 
CN(C)P(=O)(N(C)C)N(C)C | inactive | 
CC(C)c1ccc(CO)cc1 | inactive | 
CC(C)(OO)c1ccccc1 | inactive | 
CCC[CH2][Sn]([Cl])([Cl])[Cl] | inactive | 
C[C@H]1CCCC(=O)CCC/C=C/c2cc(O)cc(O)c2C(=O)O1 | inactive | 
CC(=O)OC(c1ccccc1)C(Cl)(Cl)Cl (stereo unspecified) | inactive | 
CC(C)CCCCCCOC(=O)c1ccccc1C(=O)OCCCCCCC(C)C | inactive | 
COc1cc2c(cc1OC)[C@@]13CCN4CC5=CCO[C@H]6CC(=O)N2[C@H]1[C@H]6[C@H]5C[C@H]43 | inactive | 
C[C@]12CCC(=O)C[C@@H]1CC[C@@H]1[C@@H]2CC[C@]2(C)[C@@H](O)CC[C@@H]12 | inactive | 
CNC | inactive | 
ClCc1cccnc1 | inactive | 
CC(C)(c1ccc(OCC2CO2)cc1)c1ccc(OCC2CO2)cc1 (stereo unspecified) | inactive | 68.3 µM (active)
COP(=S)(OC)Oc1cc(Cl)c(Cl)cc1Cl | inactive | 

SMILES | outcome | AC50
Cc1ccccc1N | inactive | 
CCC[CH2][Sn]([CH2]CCC)([CH2]CCC)[O]C(=O)c1ccccc1 |  | 0.93 µM (active)
CC12CC1(C)C(=O)N(c1cc(Cl)cc(Cl)c1)C2=O (stereo unspecified) | inactive | 
Cl/C=C\C[N+]12CN3CN(CN(C3)C1)C2 | inactive | 
N#CN=C(N)N | inactive | 
CCCCP(CCCC)CCCC | inactive | 
CC(C)OC(=O)Nc1ccccc1 | inactive | 
COC(=O)c1sccc1S(=O)(=O)NC(=O)Nc1nc(C)nc(OC)n1 | inactive | 
CC(C)(C)c1cc(O)ccc1O | inactive | 
O=P(O)(O)CN(CP(=O)(O)O)CP(=O)(O)O | inactive | 
Oc1ccc(-c2ccccc2)cc1 | inactive | 
CC(C)OC(=S)S | inactive | 
CCOC(=O)/C=C(C)/C=C/C[C@@H](C)CCCC(C)C | inactive | 
CC(C#N)CCC#N (stereo unspecified) | inactive | 
CC(C)c1cccc(C(C)C)c1O | inactive | 
COc1cccc(C=O)c1 | inactive | 
P.[In] | inactive | 
O=[N+]([O-])c1ccc(O)c([N+](=O)[O-])c1 | inactive | 
O=C1C(Cl)=C(Cl)C(=O)c2ccccc21 | inactive | 15 µM (active)
